# In PubChem BioAssay AID1731 (National Center for Advancing Translational Sciences (NCATS), 2009):
# A number with no mark means an inactive call. The source made the active and inactive calls. Calls come from the whole dose curve; as a rule, active = well fitted curve in the direction sought with a large enough effect; inactive = no such curve, though single readings can be large or run the other way.
# Molecular target: Epidermal growth factor receptor (Homo sapiens) (UniProt P00533)
# Assay: Assay for Inhibitors of the ERK Signaling Pathway using a Homogeneous Screening Assay: EGFR Kinase Inhibition
# Details: homogeneous biochemical assay; series mostly up to 21.9 µM; activity change, negative = inhibition: at the top concentration
# Text: qHTS Assay for Inhibitors of the ERK Signaling Pathway using a Homogeneous Screening Assay
# NIH Chemical Genomics Center [NCGC]
# NIH Molecular Libraries Screening Centers Network [MLSCN]
# Assay Submitter (PI): Dr. Wei Zheng, NCGC/NIH
# The Ras/extracellular-signal-regulated kinase (ERK) mitogen activated protein (MAP) kinase signaling pathway (ERK1/2 cascade) plays is a key role in transmitting signals from the cell surface to the nucleus (Nishida and Gotoh 1993; Chang and Karin, 2001). The cascade is initiated by the small G-protein Ras, which recruits Raf […], where activation occurs. Alternatively, this pathway can be activated by elevating intracellular cAMP.
# Activation of the ERK pathway is essential in increased cell division and cell survival. Sustained and constitutive activation of the ERK pathway, however, has been linked to uncontrolled cell proliferation, increased cell survival, and tumor progression. Thus, the ERK has been as an attractive target for cancer chemotherapy in the past few years (Sebolt-Leopold and Herrera, 2004). Given its physiological and pathological importance, assessment of ERK phosphorylation has been broadly performed in both basic research and drug discovery. Most assays for the measurement of ERK phosphorylation use the antibody-based detection methods, such as western blot and ELISA. These assays require multiple reagent additions with cell wash steps and are not suitable for high-throughput screening.
# The current cell-based ERK phosphorylation assay was performed using AlphaScreen platform. AlphaScreen is a two bead-based proximity-dependent chemical energy transfer luminescent assay platform. The assay reagents (ERK SureFire(TM) kit) were supplied from TGR BioSciences (Australia). In the presence of specific antibodies, phosphorylated ERK will bring "donor" and "acceptor" beads to a proximity range (<200 nm), and subsequently lead a chemical luminescent reaction upon exciting donor beads with 680 nm laser. To validate pathway hits from the cell-based assay, enzyme assays consisting of EGFR tyrosine kinase, Raf and MEK were used as a means of deciphering the enzymes of target for the prioritized group of compounds derived from the HEK-293 cell based assay. The compounds were tested against significant members of the ERK signaling pathway EGFR and EGFR mutants (EGFR L858R, EGFR T790M, and EGFR L858R T790M). In order to establish the specificity of the prioritized compounds for EGFR and EGFR mutants, the compounds were also assayed against other important ERK signaling pathway enzymes, c-RAF and MEK-1.
# NCGC Assay Protocol Summary:
# The HTRF kinase assay (components supplied as kit by Cisbio) was chosen for the EGFR and EGFR mutant enzyme assays that applied the time resolved fluorescence resonance energy transfer (TR-FRET) principle. A peptide substrate is labeled with a biotin that can bind to XL665 labeled streptavidin and the anti-phosphoresidue antibody is labeled with Eu+. Upon phosphorylation of the substrate, the antibody binds to phosphorylated substrate that enables TR-FRET detection in homogenous assay format.
# An HTRF Kinease TK assay kit (Cisbio, Bedford, MA) was used to develop the EGFR and EGFR mutant assays (Harbert et al., 2008. Harbert C, Marshall J, Soh S, Steger K. Development of a HTRF Kinase Assay for Determination of Syk Activity. Current Chemical Genomics. 1: 20-26. 2008). EGFR and EGFR mutants were obtained from Invitrogen. The assay buffer was composed of 50 mM HEPES (pH 7.0), 5 mM MgCl2, 5mM DTT, 0.1 % NaN3, 0.1 % BSA and 0.1 mM orthovanadate.
# The HTRF assays were preformed according to the HTRF Kinease TK kit. Optimization for each enzyme was preformed in 384 well format (data not included). All reagents were dispensed into 1536 well plates.
# (1) Enzyme, […] EGFR at 3 nM final
# (2) Compound, 22 nl, Library Compounds in 0.128 to 10 mM titration series or control
# (3) Reagent, 1.5 ul 10 uM ATP and 0.25 uM substrate final
# (4) Incubation for 30 min, Ambient conditions
# […]
# Chain of Epidermal growth factor receptor (Homo sapiens) (P00533 whole entry, looked up): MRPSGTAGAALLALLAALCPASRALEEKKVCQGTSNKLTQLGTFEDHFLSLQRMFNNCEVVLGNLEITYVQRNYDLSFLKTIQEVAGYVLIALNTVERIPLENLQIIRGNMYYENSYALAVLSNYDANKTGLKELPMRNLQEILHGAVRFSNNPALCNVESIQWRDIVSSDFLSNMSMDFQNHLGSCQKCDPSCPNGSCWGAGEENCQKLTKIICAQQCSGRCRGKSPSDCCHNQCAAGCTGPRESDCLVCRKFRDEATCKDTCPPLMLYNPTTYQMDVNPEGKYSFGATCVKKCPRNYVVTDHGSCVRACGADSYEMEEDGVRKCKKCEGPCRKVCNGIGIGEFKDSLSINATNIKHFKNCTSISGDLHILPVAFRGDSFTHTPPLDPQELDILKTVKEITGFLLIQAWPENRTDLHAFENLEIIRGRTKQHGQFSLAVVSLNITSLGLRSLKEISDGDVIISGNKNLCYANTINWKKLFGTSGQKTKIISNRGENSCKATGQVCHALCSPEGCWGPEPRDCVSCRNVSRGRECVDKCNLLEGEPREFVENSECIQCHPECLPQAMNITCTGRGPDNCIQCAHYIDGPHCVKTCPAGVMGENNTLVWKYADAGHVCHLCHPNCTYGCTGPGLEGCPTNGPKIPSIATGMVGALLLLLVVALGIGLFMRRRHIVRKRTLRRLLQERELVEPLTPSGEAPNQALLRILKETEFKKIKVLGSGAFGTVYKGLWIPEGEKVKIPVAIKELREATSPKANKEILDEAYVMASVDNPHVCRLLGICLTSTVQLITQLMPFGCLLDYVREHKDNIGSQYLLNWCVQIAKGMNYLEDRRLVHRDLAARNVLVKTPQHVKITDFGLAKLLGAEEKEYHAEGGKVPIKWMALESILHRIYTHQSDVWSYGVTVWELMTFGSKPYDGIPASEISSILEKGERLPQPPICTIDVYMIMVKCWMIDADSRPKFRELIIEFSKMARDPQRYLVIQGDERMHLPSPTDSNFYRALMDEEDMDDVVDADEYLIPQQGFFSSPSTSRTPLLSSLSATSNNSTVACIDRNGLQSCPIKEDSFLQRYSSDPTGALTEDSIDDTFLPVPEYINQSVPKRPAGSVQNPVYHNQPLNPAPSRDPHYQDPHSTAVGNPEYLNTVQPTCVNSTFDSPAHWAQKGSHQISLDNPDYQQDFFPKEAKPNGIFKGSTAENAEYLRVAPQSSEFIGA
Structure (SMILES),"activity change, negative = inhibition",Potency
O=C(Nc1nc(-c2ccccc2)cs1)c1ccc(N2CCOCC2)c([N+](=O)[O-])c1,-9.72%,
CCN(CC)CCC(=O)Nc1cccc2c1C(=O)c1ccccc1C2=O,-9.46%,
N#C/C(=C(/N)Sc1ccc(N)cc1)c1ccccc1C(F)(F)F,,inactive
CCn1c(=O)c2[nH]c(-c3ccccc3)nc2n(CC)c1=O,-8.89%,
Cn1nc(-c2ccccn2)nc2c(=O)n(C)c(=O)nc1-2,-18.1% [at 65.8 µM],
Cn1c(=O)[nH]c2nnc(-c3ccc(Cl)c(Cl)c3)nc2c1=O,-10.3%,
CN(C)c1cccc2c1C(=O)c1ccccc1C2=O,5.22% [at 65.8 µM],
CS(=O)(=O)CCNCc1nc(-c2ccc3ncnc(Nc4ccc(OCc5cccc(F)c5)c(Cl)c4)c3c2)cs1,,8.9 nM (active)
O=C1c2ccccc2C(=O)c2c(NCCCN(CCO)CCO)cccc21,-1.11% [at 65.8 µM],
Cn1nc(-c2ccc(Cl)cc2)nc2c(=O)n(C)c(=O)nc1-2,-13% [at 65.8 µM],
CNc1cccc2c1C(=O)c1ccccc1C2=O,-3.66% [at 65.8 µM],
O=C1c2ccccc2C(=O)c2c1cccc2N1CCCC1,-1.25%,
Fc1ccc(Nc2ncnc3sc4c(c23)CCC4)cc1F,,70.8 nM (active)
Cc1nc2ccccc2nc(=O)c1NNc1ccccc1,,708 nM (active)
Cc1ccc2nc(=O)c(NNc3ccccc3)cnc2c1,,708 nM (active)
Cc1ccc(NNc2c(C)nc3ccccc3nc2=O)cc1,,4470 nM (active)
COc1ccc(C(=O)c2ccc(Cl)c([N+](=O)[O-])c2)cc1,-7.44%,
